Compounds with a hit are over-represented: about 11% of the library has one in this group of screens.
BAZ2B block = blocks human BAZ2B | Q9UIF8 | AlphaScreen BAZ2B-H3K14Ac peptide displacement | Potency, µM (titrated, usually from 114 µM), inactives show at the highest dose activity change, negative = inhibition, hits mostly inhibitors | 360,000 compounds, 4.4% hits; further: on the % scale 0 is the no-effect control and ±100 the full control effect; nearly all actives have a fitted effect of over 60% in size
Target sequence (Q9UIF8 whole entry, looked up): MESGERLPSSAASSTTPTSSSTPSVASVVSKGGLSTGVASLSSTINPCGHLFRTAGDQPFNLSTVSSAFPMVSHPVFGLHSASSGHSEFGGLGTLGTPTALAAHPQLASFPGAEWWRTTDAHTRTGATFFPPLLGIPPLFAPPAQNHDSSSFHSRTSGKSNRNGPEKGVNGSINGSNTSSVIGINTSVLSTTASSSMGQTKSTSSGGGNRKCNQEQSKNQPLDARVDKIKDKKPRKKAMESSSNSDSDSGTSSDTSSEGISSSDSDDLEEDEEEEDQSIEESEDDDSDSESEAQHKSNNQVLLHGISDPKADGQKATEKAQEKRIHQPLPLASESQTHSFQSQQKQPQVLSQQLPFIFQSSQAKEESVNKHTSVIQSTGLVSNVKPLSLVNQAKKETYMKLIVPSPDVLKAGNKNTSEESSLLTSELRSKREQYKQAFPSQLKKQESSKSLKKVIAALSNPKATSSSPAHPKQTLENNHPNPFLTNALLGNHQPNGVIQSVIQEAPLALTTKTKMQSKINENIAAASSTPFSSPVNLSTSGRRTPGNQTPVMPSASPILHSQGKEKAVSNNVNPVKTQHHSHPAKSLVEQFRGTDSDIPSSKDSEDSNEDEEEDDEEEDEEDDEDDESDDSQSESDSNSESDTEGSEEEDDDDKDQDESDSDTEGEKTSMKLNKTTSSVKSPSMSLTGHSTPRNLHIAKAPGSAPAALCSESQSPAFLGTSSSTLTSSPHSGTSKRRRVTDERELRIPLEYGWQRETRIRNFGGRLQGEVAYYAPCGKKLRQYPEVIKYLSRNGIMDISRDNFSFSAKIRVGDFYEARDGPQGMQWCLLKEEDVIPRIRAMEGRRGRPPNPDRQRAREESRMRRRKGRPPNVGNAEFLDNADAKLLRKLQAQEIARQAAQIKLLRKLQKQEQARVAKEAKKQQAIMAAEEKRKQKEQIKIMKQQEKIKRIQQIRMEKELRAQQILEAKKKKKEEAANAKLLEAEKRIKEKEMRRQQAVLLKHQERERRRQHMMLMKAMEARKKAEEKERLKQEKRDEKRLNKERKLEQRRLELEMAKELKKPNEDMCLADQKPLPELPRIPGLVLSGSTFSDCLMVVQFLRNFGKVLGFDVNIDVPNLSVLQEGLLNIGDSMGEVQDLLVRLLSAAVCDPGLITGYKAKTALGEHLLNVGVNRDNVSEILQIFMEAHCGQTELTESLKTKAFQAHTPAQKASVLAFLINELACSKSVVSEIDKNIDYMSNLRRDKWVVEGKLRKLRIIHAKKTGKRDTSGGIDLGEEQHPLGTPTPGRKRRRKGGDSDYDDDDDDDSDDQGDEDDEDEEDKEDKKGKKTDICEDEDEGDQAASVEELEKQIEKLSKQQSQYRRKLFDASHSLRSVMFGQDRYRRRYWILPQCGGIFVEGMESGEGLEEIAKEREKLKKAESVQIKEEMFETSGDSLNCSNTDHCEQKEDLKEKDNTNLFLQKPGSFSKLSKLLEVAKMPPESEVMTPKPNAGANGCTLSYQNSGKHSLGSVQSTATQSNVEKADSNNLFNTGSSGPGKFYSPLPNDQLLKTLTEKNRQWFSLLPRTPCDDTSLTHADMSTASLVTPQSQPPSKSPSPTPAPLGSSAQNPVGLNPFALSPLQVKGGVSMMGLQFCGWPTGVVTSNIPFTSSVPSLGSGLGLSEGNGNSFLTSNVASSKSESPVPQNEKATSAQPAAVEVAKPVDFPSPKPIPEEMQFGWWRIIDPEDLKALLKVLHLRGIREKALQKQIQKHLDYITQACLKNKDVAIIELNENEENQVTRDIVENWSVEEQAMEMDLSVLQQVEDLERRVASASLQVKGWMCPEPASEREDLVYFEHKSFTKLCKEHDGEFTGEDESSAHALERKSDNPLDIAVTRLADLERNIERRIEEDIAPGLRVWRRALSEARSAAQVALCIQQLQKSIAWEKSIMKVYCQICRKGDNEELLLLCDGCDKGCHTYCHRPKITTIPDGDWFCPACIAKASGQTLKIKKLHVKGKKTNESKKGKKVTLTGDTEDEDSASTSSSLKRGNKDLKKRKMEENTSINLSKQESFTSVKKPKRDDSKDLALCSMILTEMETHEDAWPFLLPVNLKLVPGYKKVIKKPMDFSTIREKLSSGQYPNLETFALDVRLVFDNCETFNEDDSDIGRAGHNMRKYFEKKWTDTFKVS
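Complex of BAZ2B and biotin-H3K14Ac (50 nM apiece) forms over 30 min at RT, then faces library compounds up to 110 uM for another 30 min; AlphaScreen beads added, 20 min dark incubation, luminescence read.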
L3MBTL1 block = inhibitors of human L3MBTL1; 230,000 compounds, 0.66% hits; AlphaScreen L3MBTL1–H3K9me1 peptide binding; AID 485360; Q9Y468; Potency, µM (top dose mostly 57.1 µM), for the others: at the highest dose activity, negative = inhibition, usual class: inhibitors; further: on the % scale 0 is the no-effect control and ±100 the full control effect; nearly all actives have a fitted effect of over 60% in size
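L3MBTL1 50 nM + b-AHA-H3(1-15)K9me1 75 nM, 30 min RT; compound added, 30 min RT; streptavidin donor/Ni-chelate acceptor beads 10 ug/mL each final, 30 min RT dark; AlphaScreen read.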
G9a block = inhibitors of human histone lysine methyltransferase G9a. Q96KQ7. G9a H3K9 monomethylation, AlphaScreen, 2 h. Potency, µM (titrated, usually from 102 µM), without a hit: at the highest dose activity, negative = inhibition, most hits filed as inhibitors. 350,000 compounds, 8.8% hits. AID 504332; further: on the % scale 0 is the no-effect control and ±100 the full control effect; nearly all actives have a fitted effect of over 75% in size
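Quantitative HTS format: methyltransferase activity on a biotin-tagged H3K9 peptide is measured by AlphaScreen, using a rabbit anti-monomethyl-H3K9 antibody with streptavidin donor and anti-IgG acceptor beads. Final levels are 20 nM enzyme, 500 nM peptide, 20 uM SAM; 2 h RT.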
HP1b chromo inh = blocks HP1-beta chromodomain binding to methylated histone tails | AID 540317 | 390,000 compounds, 0.56% hits | Potency, µM (series often up to 114 µM), for the others: at the top dose activity change, negative = inhibition, most hits filed as inhibitors | AlphaScreen HP1-beta / biotin-H3K9me3 peptide binding; further: nearly all actives have a fitted effect of over 70% in size
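Compound inhibition of the preformed complex between 50 nM HP1-beta and 50 nM biotinylated H3K9me3 peptide was read by AlphaScreen. Buffer was PBS pH 7.4 with 0.01% Tween-20. Incubations ran 30 min at room temperature, with 10 ug/mL donor/acceptor beads.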
JMJD2A Tudor = inhibitors of human JMJD2A Tudor domain; Potency, µM (doses to about 114 µM), for the others: at the highest dose activity change, negative = inhibition, most hits filed as inhibitors; AID 504339; AlphaScreen JMJD2A-Tudor / H3K4me3 peptide binding; O75164; 390,000 compounds, 4.4% hits; further: on the % scale 0 is the no-effect control and ±100 the full control effect; nearly all actives have a fitted effect of over 50% in size
The depositor's hits bear a star; ? = inconclusive; . = no result given; [ ] = another dose, or the depositor's remark. The call rests on the fitted dose curve; in most records, active means well fitted inhibition curve with a large enough effect; inconclusive means small, poorly fitted or top-dose-only effect; inactive means no such curve, though single readings can be large or run the other way. Potency means the concentration at half of the fitted maximal effect.

SMILES	BAZ2B block	L3MBTL1 block	G9a block	HP1b chromo inh	JMJD2A Tudor
CCn1c(SCC(=O)N(C)Cc2ccc(OC)c(F)c2)nc2cc(S(N)(=O)=O)ccc21	-2%	.	-4%	17%	-6%
O=[N+]([O-])c1ccc(N/N=C/c2sc(N3CCOCC3)nc2-c2ccccc2)c(S(=O)(=O)Nc2ccccc2Cl)c1	?	-17%	71µM*	-9%	-32%
CCOc1ccc(N(C(=O)c2ccc(C)cc2)S(=O)(=O)c2ccc3c(c2)n(C)c(=O)n3C)cc1	?	.	?	26%	-33%
NS(=O)(=O)c1ccc(NC(=S)N2CCN(S(=O)(=O)c3ccc(F)cc3)CC2)cc1	-31%	0%	-48%[59 µM]	.	.
Cc1ccc(NC(=O)Cn2nc(-c3ccco3)ccc2=O)cc1Cl	-28%	.	11µM*	22%	-12%
COc1ccc2nc(C)cc(N/N=C/c3cccc(OC)c3O)c2c1	45µM*	-14%	45µM*	?	50µM*
CN1CCN(/N=C/c2ccc(N(C)c3ccccc3)cc2)CC1	35µM*	-9%[11.4 µM]	?	-5%	-32%
CCOc1cccc2sc(N(Cc3cccnc3)C(=O)C3CCCCC3)nc12	-4%	.	4%[59 µM]	37%	-5%
OC(COc1ccc(Cl)cc1)CN1CCC(Cc2ccccc2)CC1 (configuration not stated)	-18%	.	28µM*	54%	-18%
COc1ccc(N(CC(=O)NCCc2ccccc2)S(=O)(=O)c2ccccc2)c(OC)c1	-17%	.	4%[59 µM]	29%	-15%
CCOC(=O)NC1(NC(C)C)Oc2ccccc2O1	7%	.	10µM*	-24%	7%[11.4 µM]
Cc1ccc(C)c(C(=O)CSc2nc(-c3ccccc3)nc3c2CCCC3)c1	31%	.	31%[59 µM]	82%	39%
COc1ccc(NC(=O)N(C)C[C@H]2Oc3ccc(NC(=O)NC4CCCCC4)cc3C(=O)N([C@H](C)CO)C[C@@H]2C)cc1	.	4%	.	41%	-19%
COc1cc2c(cc1OC)C(Cc1ccc(O)cc1)N(C)CC2 (configuration not stated)	-3%	0%	50µM*	5%	-18%
Cc1ccc(-c2nc(N3CCN(S(=O)(=O)c4ccc(F)cc4)CC3)c3ccc(Cl)cc3n2)cc1	.	.	.	33%	-6%
CCOc1ccc(CNC(=O)c2cccc(NC(=O)N3CCSc4ncccc43)c2)cc1OC	-15%	.	-10%[59 µM]	7%	-10%
Cc1[nH][nH]c(=O)c1C(c1cc2c(cc1Br)OCO2)c1c(C)[nH][nH]c1=O	-4%	.	50µM*	27%	-2%[11.4 µM]
COc1cc(CNc2ccc3c(c2)OCCO3)ccc1OCC(N)=O	-16%	4%	1%	7%	?
Cc1ccccc1Cn1nnc2sc3c(c2c1=O)CCCC3	97%	.	111%[59 µM]	104%	70%
CCCN(CC(=O)Nc1ccccc1OC)C(=O)c1ccc(=O)[nH]c1	4%	.	2%	10%	-5%
Cc1cc(Cl)cc2sc(=S)[nH]c12	.	.	.	-11%[57 µM]	-18%
CN(C)c1ccc(/C=C/c2cccc[n+]2[O-])cc1	-6%	5%	50µM*	4%	-17%
Cc1nn(CC(=O)Nc2ccc3c(c2)OCO3)c(C)c1Cl	-14%	.	71µM*	45%	2%
Cc1ccccc1CN1CCC(n2nccc2NC(=O)CCCc2ccccc2)CC1	-6%	.	0%[0.0925 µM]	37%	-11%
CC(C)CN(CCCNC(=O)c1cc(-c2ccc(Br)s2)nc2ccccc12)CC(C)C	1%	.	10%[59 µM]	42%	4%
CCC(=O)N1N=C(c2ccc(Cl)cc2)CC1c1ccco1 (configuration not stated)	-35%	-16%	10%	3%	-26%
O=[N+]([O-])c1cc(-n2cccc2)ccc1N1CCOCC1	35µM*	-24%	?	71µM*	50µM*
COc1cccc(NC(=O)Cn2c(=O)n(-c3cccc(OC)c3)c(=O)c3sc4ccccc4c32)c1	-11%	.	-25%[59 µM]	23%	-12%

Source: PubChem BioAssay
